The source of these data is PubChem BioAssay AID376 (PDSP, 2006).

Each structure is given as a SMILES string. About 250 (12%) of roughly 2,000 compounds were called active. Cut-off read from the data, not from the text of the source: active = hERG blockade below about -20% or above about 20%; inactive = in between. Shown is part of a subset that was picked to be rich in actives.

This test deals with Voltage-gated inwardly rectifying potassium channel KCNH2 (Homo sapiens) (UniProt Q12809). The test is described as follows: modulators of KCNH2 ion channel function, cellular (AID 376).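 Note: 0% = buffer alone and 100% = reference blocker.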 The note with it: hERG-expressing cells, channel activity single-concentration screen; concentration not given here.
Voltage-gated inwardly rectifying potassium channel KCNH2 (Homo sapiens), sequence (Q12809 whole entry, looked up): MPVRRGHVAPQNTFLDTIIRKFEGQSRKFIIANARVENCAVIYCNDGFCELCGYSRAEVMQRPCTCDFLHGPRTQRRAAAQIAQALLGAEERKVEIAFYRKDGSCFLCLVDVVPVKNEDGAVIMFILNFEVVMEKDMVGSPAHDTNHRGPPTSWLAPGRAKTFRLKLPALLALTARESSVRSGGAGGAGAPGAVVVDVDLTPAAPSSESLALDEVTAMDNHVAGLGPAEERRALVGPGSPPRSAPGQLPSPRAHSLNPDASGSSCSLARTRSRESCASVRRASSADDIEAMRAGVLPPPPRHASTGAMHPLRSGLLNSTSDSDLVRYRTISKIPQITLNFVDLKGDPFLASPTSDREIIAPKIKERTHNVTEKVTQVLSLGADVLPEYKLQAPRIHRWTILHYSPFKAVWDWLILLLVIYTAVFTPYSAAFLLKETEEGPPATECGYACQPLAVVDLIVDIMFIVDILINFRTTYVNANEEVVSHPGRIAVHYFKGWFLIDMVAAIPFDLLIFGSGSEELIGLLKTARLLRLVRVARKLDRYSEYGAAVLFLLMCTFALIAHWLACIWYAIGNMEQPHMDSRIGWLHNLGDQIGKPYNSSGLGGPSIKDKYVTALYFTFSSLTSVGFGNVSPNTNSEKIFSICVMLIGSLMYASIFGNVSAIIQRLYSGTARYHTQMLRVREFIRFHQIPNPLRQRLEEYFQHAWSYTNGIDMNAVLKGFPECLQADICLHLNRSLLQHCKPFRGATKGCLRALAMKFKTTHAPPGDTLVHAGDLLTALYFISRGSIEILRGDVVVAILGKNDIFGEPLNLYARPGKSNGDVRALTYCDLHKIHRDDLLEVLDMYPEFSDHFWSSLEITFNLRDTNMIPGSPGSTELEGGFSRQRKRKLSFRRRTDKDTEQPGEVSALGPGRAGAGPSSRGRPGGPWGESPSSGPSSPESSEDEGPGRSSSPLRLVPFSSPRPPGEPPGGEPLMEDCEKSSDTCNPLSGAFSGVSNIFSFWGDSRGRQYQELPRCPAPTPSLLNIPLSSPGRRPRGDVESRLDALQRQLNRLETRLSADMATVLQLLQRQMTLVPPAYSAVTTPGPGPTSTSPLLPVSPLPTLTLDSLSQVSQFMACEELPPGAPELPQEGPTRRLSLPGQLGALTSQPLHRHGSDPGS
In the case of `Cc1nc2ccccc2nc1N1CCCC1`, the hERG blockade is -18.7% (inactive).

Take `Cc1cc(OCC(=O)O)c(Cl)cc1Cl`: the hERG blockade is 3.22% (inactive).

On to `O=C(CSc1ncnc2nc[nH]c12)c1ccccc1`, for which the hERG blockade is -4.94% (inactive).

`O=C(Nc1cccc(Cl)c1)Nn1cnnc1`: the hERG blockade is 10.3% (inactive).

`CC(CN(C)C)C(=O)c1ccccc1C(=O)O` (configuration not stated): the hERG blockade was 0.354% (inactive).

Regarding `CN(C)Cc1cc(C(C)(C)C)cc(CN(C)C)c1O`, the hERG blockade was 6.58% (inactive).

With `O=C(O)CSCCc1ccccc1`, the hERG blockade was 5.62% (inactive).

As to `O=C(O)C(Cc1c[nH]c2ccccc12)C(=O)NO` (configuration not stated), the hERG blockade was -0.439% (inactive).

Consider `Oc1cc(O)c2c(c1)OC(c1ccc(O)c(O)c1)C(OC1(c3cc(O)c(O)c(O)c3)Oc3cc(O)cc(O)c3C(O)C1O)C2` (configuration not stated), for which the hERG blockade was -3.37% (inactive).

As to `CC12CCC3c4ccc(O)cc4CCC3C1CCC2OP(=O)(O)O` (configuration not stated), the hERG blockade was -3.7% (inactive).

For the compound `NS(=O)(=O)c1cc(C(=O)O)c(Cl)c([N+](=O)[O-])c1Cl`, the hERG blockade is -6.38% (inactive).

In the case of `O=C(O)CC12CC3CC(CC(O)(C3)C1)C2`, the hERG blockade is -8.63% (inactive).

`OC(COc1ccc(Cl)cc1Cl)CN1CCCC1` (configuration not stated): the hERG blockade was 17.2% (inactive).

On to `CN(CCC(=O)O)S(=O)(=O)c1ccccc1`, for which the hERG blockade was -22% (active).

As for `O=C(O)c1c(Cl)c(Cl)c(Cl)c(Cl)c1C(=O)Nc1ccc2cn[nH]c2c1`, the hERG blockade is 9.23% (inactive).

On to `COc1cc2c(cc1OC)C(CCN)=NCC2`, for which the hERG blockade was 26.9% (active).

Take `O=C(O)C=CC=Cc1ccc2c(c1)OCO2`: the hERG blockade was -8.5% (inactive).

On to `Oc1ccccc1CNCc1ccccc1O`, for which the hERG blockade is 23.5% (active).

In the case of `NC(CCc1ccccc1)(C(=O)O)c1ccccc1` (configuration not stated), the hERG blockade is -9.5% (inactive).

Regarding `O=C(O)C1CCCCC1C(=O)Nc1nc2ccccc2[nH]1` (configuration not stated), the hERG blockade was 28.5% (active).

Take `C[N+]1(C)CCOC(O)(c2ccccc2)C1` (configuration not stated): the hERG blockade was 17.7% (inactive).

Regarding `NCCNCC1CCNCC1`, the hERG blockade is -1.79% (inactive).

`Cc1cc(N2CCN(C)CC2)n2nc(-c3ccc(Cl)cc3)nc2n1`: the hERG blockade is 90% (active).

For the compound `Cn1ncc2c(NCCc3ccccc3)nc(Cl)nc21`, the hERG blockade was 10% (inactive).

On to `S=C(Nc1ccc2cn[nH]c2c1)Nc1ccc2cn[nH]c2c1`, for which the hERG blockade is -19.3% (inactive).

In the case of `Cc1cc2c(cc1C)NC1=C(N2)OC(c2c[nH]c3ccc(COc4ccccc4)cc23)C1=O` (configuration not stated), the hERG blockade is -6.35% (inactive).

On to `OC1COC(OCc2ccccc2)C(O)C1O` (configuration not stated), for which the hERG blockade is -4.05% (inactive).

Turning to `Cc1[nH]c2ccccc2c1-c1cc(-c2cc(-c3c(C)[nH]c4ccccc34)on2)no1`, the hERG blockade was -7.59% (inactive).

As to `N=C(N)SC1c2ccccc2-c2cc([N+](=O)[O-])ccc21` (configuration not stated), the hERG blockade was 50.8% (active).

`OCCSCc1ccccc1`: the hERG blockade is -16.1% (inactive).

Consider `CN(C)C1C(=O)C(C(=O)NCN2CCCC2)=C(O)C2(O)C(=O)C3=C(O)c4c(O)cccc4C(C)(O)C3CC12` (configuration not stated), for which the hERG blockade was 5.47% (inactive).

As to `C[N+](C)(C)C(Cc1c[nH]c(=S)[nH]1)C(=O)O` (configuration not stated), the hERG blockade is -14% (inactive).

As to `CCC1CC(=O)N(SCC(N)C(=O)O)C1=O` (configuration not stated), the hERG blockade was -6% (inactive).

As for `CC(C)CSCC1OC(n2cnc3c(N)nccc32)C(O)C1O` (configuration not stated), the hERG blockade is -11.9% (inactive).

`O=C(O)CCCCn1ccc(=O)[nH]c1=O`: the hERG blockade is -28% (active).

On to `O=C(O)c1ccc(NC(c2ccccc2)c2ccc3cccnc3c2O)cc1` (configuration not stated), for which the hERG blockade was -7.8% (inactive).

Take `O=C1Nc2ccccc2C1=Nc1cccc2ncccc12`: the hERG blockade was -1.09% (inactive).

As for `Cc1ccc(S(=O)(=O)NC(=O)OC23COCN2COC3)cc1`, the hERG blockade is -18.8% (inactive).

Take `COc1ccc2c(=O)cc(-c3ccncc3)oc2c1OC`: the hERG blockade was 72.1% (active).

For the compound `CN(C)S(=O)(=O)c1ccc(Nc2ccc(O)c3c2C(=O)c2c([N+](=O)[O-])ccc(O)c2C3=O)cc1`, the hERG blockade is 64.1% (active).

As for `O=S(=O)(O)c1cc(O)c2c(O)c(N=Nc3cccc4ccccc34)c(S(=O)(=O)O)cc2c1`, the hERG blockade is 9.29% (inactive).

With `N=Nc1c(OC(=O)Nc2ccccc2)[nH]c2ccccc12`, the hERG blockade is 18.5% (inactive).

As for `Cc1nc2ccccc2nc1-c1ccc(N=[N+]([O-])c2ccc(-c3nc4ccccc4nc3C)cc2)cc1`, the hERG blockade was 1.15% (inactive).

For `CC1(C(=O)O)CCCC1C(=O)O` (configuration not stated), the hERG blockade was 0.951% (inactive).

Turning to `NC1C2C(CC(=O)O)OCC=C3CN4CCC1(C(=O)C(=O)O)C4CC32` (configuration not stated), the hERG blockade was 13% (inactive).

Turning to `O=C(O)C1C2C=CC(O2)C1C(=O)Nc1ccccc1` (configuration not stated), the hERG blockade is -12.4% (inactive).

Take `COc1c2c(c3c(c1CCC(=O)O)OC(C)(C)C=C3)OC(C)(C)C=C2`: the hERG blockade is -28.9% (active).

On to `Oc1ccc2ccccc2c1C=Cc1ccc2c(Br)cc(Br)c(O)c2n1`, for which the hERG blockade was 11% (inactive).

Take `CN(C)CC(O)c1ccc(Cl)c2ccccc12` (configuration not stated): the hERG blockade is 28.3% (active).

For the compound `CC(C)C(N)(C(=O)O)c1ccccc1` (configuration not stated), the hERG blockade is -5.81% (inactive).

As for `O=C(O)c1[nH]c(=O)[nH]c(=O)c1CN1CCCCC1`, the hERG blockade is -7.69% (inactive).

With `CN(N=Cc1ccccc1O)c1ccc2ccccc2n1`, the hERG blockade was -0.991% (inactive).

`COc1ccc(C[N+](C)(C)N)cc1OC`: the hERG blockade was -25.5% (active).

Consider `O=C(O)CC1(CC(=O)O)Nc2ccccc2SC1=O`, for which the hERG blockade is -18.2% (inactive).

On to `O=C1CSC2(CCN(CCCN3c4ccccc4Sc4ccc(Cl)cc43)CC2)N1`, for which the hERG blockade was 10.1% (inactive).

On to `C[N+](C)(C)c1cc2c(nn1)Nc1ccccc1S2`, for which the hERG blockade was 43.5% (active).

With `CN(CC(=O)O)Cc1c(O)c(Cl)cc(Cl)c1Cl`, the hERG blockade is -16.4% (inactive).

As for `CC(C)(C)C1CCC2(CC1)CCN(CCCN1CCOCC1)CC2`, the hERG blockade was 36.7% (active).

For the compound `O=S(=O)(O)c1ccc(N=Nc2ccccc2)cc1`, the hERG blockade is -15.7% (inactive).

For the compound `CN(C)CCC(C(=O)C(C)(C)C)c1ccccn1` (configuration not stated), the hERG blockade was -9.42% (inactive).

Consider `COc1ccc2c(c1)N(CCC1CCCCN1C)c1ccccc1S2` (configuration not stated), for which the hERG blockade was 59.1% (active).

As to `Cn1c(=O)c2[nH]c(N=NN3CCN(CCO)CC3)nc2n(C)c1=O`, the hERG blockade was 0.124% (inactive).

`Nc1nc(Sc2ccc([N+](=O)[O-])c3nonc23)c2[nH]cnc2n1`: the hERG blockade was 23.5% (active).

As to `c1cncc(CNCc2cccnc2)c1`, the hERG blockade is 5.77% (inactive).

For `O=C(O)Cc1cccc2c(=O)cc(-c3ccccc3)oc12`, the hERG blockade is -7.46% (inactive).

With `Nc1cc(S(N)(=O)=O)ccc1SSc1ccc(S(N)(=O)=O)cc1N`, the hERG blockade is -0.877% (inactive).

Turning to `c1ccc2sc(SCSc3nc4ccccc4s3)nc2c1`, the hERG blockade was -7.22% (inactive).

As for `O=C(O)c1ccccc1CN1CCCC(C(=O)O)C1` (configuration not stated), the hERG blockade is -4.8% (inactive).

As to `Nc1[nH]c(=S)[nH]c(=O)c1N=Nc1c(Br)cc(S(N)(=O)=O)cc1Br`, the hERG blockade is 6.92% (inactive).

Regarding `CC1=NN(c2ccc(S(=O)(=O)O)cc2)C(=O)C1=Cc1ccc(Cl)cc1`, the hERG blockade was 41% (active).

On to `CN1CCCC(C(=O)OCC(=O)C2(O)CCC3C4CCC5=CC(=O)CCC5(C)C4C(O)CC32C)C1` (configuration not stated), for which the hERG blockade is 25.6% (active).

With `O=C(O)C=CC(=O)Nc1cccc2c1-c1ccccc1C2=O`, the hERG blockade was -8.93% (inactive).

Turning to `O=C(O)c1ccc(CNCc2ccccc2)cc1`, the hERG blockade is -8.86% (inactive).

As to `COc1cc(C2SCCCCCCCCCCSC(c3ccc(O)c(OC)c3)SCCCCCCCCCCS2)ccc1O` (configuration not stated), the hERG blockade was 2.15% (inactive).

For `NC(Cc1ccnnc1)C(=O)O` (configuration not stated), the hERG blockade is -0.431% (inactive).

With `Nc1nc(N)c2[nH]c(CNc3ccc(C(=O)O)cc3)nc2n1`, the hERG blockade was 16.1% (inactive).

For the compound `CN1CCCC1c1cccnc1.O=C(O)c1ccccc1O.O=C([OH2+])c1ccccc1O.O=C([OH2+])c1ccccc1O.O=C([OH2+])c1ccccc1O.[Cu+2]` (configuration not stated), the hERG blockade was 26% (active).

Regarding `CC(=NCC(=O)O)c1ccccc1`, the hERG blockade was -2.03% (inactive).

Turning to `CC(C)Oc1cc(O)c2c(c1)OCC=C2CCC(=O)O`, the hERG blockade is 16% (inactive).

As for `CN(C)CCCN1c2ccccc2Sc2cnccc21`, the hERG blockade is 73.5% (active).

Turning to `O=c1ccnc(SCc2ccc(Cl)cc2)[nH]1`, the hERG blockade was -3.26% (inactive).

`COc1ccc2c(c1)[n+]([O-])c(C(C)=NNC(N)=S)c(C)[n+]2[O-]`: the hERG blockade is -7.37% (inactive).

In the case of `Clc1cccc(Cl)c1C(Nc1nncs1)Nc1nncs1`, the hERG blockade was -3.96% (inactive).

As for `NC(N)=NC(CC(=O)O)c1ccccc1` (configuration not stated), the hERG blockade was 10.4% (inactive).

For the compound `c1ccc(-c2nnn(CCN3CCCCC3)n2)cc1`, the hERG blockade is -7.12% (inactive).

In the case of `Cc1ccc(S(=O)(=O)NC(C(=O)O)C(C)C)cc1` (configuration not stated), the hERG blockade is 0.497% (inactive).

Turning to `O=S(=O)(c1cccc(C(F)(F)F)c1)N1c2ccccc2-n2cccc2C1c1cccnc1` (configuration not stated), the hERG blockade was 18% (inactive).

Regarding `Cc1ccnc(NS(=O)(=O)c2ccc(N=[N+]=[N-])cc2)n1`, the hERG blockade is 8.12% (inactive).

Turning to `CN(C)c1ccc(C(C#N)N2CCCN(C(C#N)c3ccc(N(C)C)cc3)C2c2ccc(N(C)C)cc2)cc1` (configuration not stated), the hERG blockade was 6% (inactive).

For the compound `COC(=O)C1C(OS(=O)(=O)O)CCC2CN3CCc4c([nH]c5ccccc45)C3CC21` (configuration not stated), the hERG blockade was -1.73% (inactive).

Regarding `O=C1CN2CCN(CC2)CC(=O)Nc2ccc(cc2)S(=O)(=O)c2ccc(cc2)NC(=O)CN2CCN(CC2)CC(=O)Nc2ccc(cc2)S(=O)(=O)c2ccc(cc2)N1`, the hERG blockade is 6.34% (inactive).

On to `Cc1noc(NC(=O)Nc2ccccc2F)c1C#N`, for which the hERG blockade was 2.22% (inactive).

For `CC(C(=O)c1ccccc1)C(c1ccccc1)N1CCOCC1` (configuration not stated), the hERG blockade is -13.1% (inactive).

As to `O=C(c1no[n+]([O-])c1C(=O)c1csc2ccccc12)c1csc2ccccc12`, the hERG blockade was 18.4% (inactive).

As for `O=P(O)(O)OC1OC(CO)C(O)C(O)C1O` (configuration not stated), the hERG blockade is -24.6% (active).

For `O=C(O)C(Cc1c[nH]c2ccccc12)N1C(=O)c2ccccc2C1=O` (configuration not stated), the hERG blockade was -13.6% (inactive).

For the compound `c1ccc(COC2NCCN2Cc2ccccc2)cc1` (configuration not stated), the hERG blockade was 7.69% (inactive).

Turning to `N=C(N)SCc1nc(-c2ccc(Cl)cc2)no1`, the hERG blockade is -25.1% (active).

On to `Clc1ccc(CSCc2ccc(Cl)cc2Cl)c(Cl)c1`, for which the hERG blockade was 5.81% (inactive).

With `O=C(O)C1CCCCC1c1c2ccc(=O)c(O)c-2oc2c(O)c(O)ccc12` (configuration not stated), the hERG blockade is -2.68% (inactive).

As for `O=S(=O)(c1ccc2ccccc2c1)N1CCN(S(=O)(=O)c2ccc3ccccc3c2)CC1`, the hERG blockade was -1.84% (inactive).

With `Nc1ccc(-c2ccc(Nc3cc(S(=O)(=O)O)c(N)c4c3C(=O)c3ccccc3C4=O)cc2)c(S(=O)(=O)O)c1`, the hERG blockade was 14.3% (inactive).
